Screening data: PubChem BioAssay, several laboratories
Hits are enriched below; roughly 4.5% of the tested compounds scored in any of these assays.
GRIN3A LBD mod = binders of NR3A ligand-binding domain, primary screen, biophysical, differential scanning fluorimetry, uHTS; Glutamate receptor ionotropic, NMDA 3A (GRIN3A) ligand-binding domain; NR3A LBD differential scanning fluorimetry, Tm shift; 0% = protein alone, 100% = glycine-bound protein; Tm shift relative to glycine control, % at 25 µM; 340,000 tested, 2.5% active; AID 1259313, 2017;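 active = melting temperature shift of at least 10% of the positive control shift, at one fixed dose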
dFosB activator = activators of delta FosB homodimer, primary screen, biochemical, fluorescence polarization, TAMRA-CDK5 oligo, single point. purified delta FosB; percent of positive-control signal above neutral wells. activation, % at 25 µM. 340,000 tested, 0.99% active. AID 493131, 2011;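 active = mean activation above about 17%, with every replicate also reaching it, limit read from the data, passing the limit was not always enough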
ZTA counter = counter-screen for EBNA-1 inhibitors: inhibitors of Epstein-Barr virus ZTA; ZTA-DNA binding, fluorescence polarization; inhibition, % at 11 µM; 320,000 tested, 0.15% active; in the data active = inhibition above about 33%
Target sequence (P03206 whole entry, looked up): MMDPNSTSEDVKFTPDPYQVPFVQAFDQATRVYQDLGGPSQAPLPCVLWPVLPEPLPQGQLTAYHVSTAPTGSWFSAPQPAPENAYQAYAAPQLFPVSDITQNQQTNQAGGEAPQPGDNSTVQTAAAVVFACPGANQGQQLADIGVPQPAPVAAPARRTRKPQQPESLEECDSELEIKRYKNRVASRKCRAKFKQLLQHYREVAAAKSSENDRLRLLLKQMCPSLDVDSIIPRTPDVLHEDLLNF
TPT1 inhibitor = Candida albicans TPT1 enzyme inhibitors, primary screen, biochemical, fluorescence polarization. tRNA 2'-phosphotransferase TPT1 (Candida albicans SC5314). recombinant caTPT1, FP RNA substrate dephosphorylation. inhibition, % at 5 µM. 300,000 tested, 0.81% active. AID 1962, 2009;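 active = inhibition above the mean of all tested compounds plus 3 SD, set per screening campaign, cut at about 24% in these data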
Rpn11 block = Rpn11 (PSMD14) deubiquitinase inhibitors, primary screen, biochemical, fluorescence polarization, uHTS; 26S proteasome non-ATPase regulatory subunit 14 (Homo sapiens), O00487; human 26S proteasome, Ub4-pepOG fluorescence polarization; 20S core pre-blocked with epoxomicin; inhibition, % at 20 µM; 360,000 tested, 0.59% active; AID 588493, 2011;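 active = inhibition at 20 µM, scaled to each plate's controls, above about 33%, limit read from the data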
Target sequence (O00487 whole entry, looked up): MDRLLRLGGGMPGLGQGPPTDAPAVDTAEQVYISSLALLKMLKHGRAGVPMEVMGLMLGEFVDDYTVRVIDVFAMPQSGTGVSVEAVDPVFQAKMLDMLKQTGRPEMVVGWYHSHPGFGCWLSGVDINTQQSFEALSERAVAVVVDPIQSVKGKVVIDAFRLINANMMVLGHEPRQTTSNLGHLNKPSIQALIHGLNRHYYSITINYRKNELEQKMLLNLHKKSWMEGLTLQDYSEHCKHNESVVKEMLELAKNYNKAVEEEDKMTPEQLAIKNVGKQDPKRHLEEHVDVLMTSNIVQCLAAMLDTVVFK
EBNA-1 inhibitor = EBNA-1 DNA-binding inhibitors, primary screen, biochemical, fluorescence polarization | inhibition, % at 14.8 µM | 300,000 tested, 0.34% active | AID 1950, 2009; in the data active = inhibition above about 28%
A number is an active result; - = inactive; ? = inconclusive; . = not tested or not shown.

SMILES	GRIN3A LBD mod	dFosB activator	ZTA counter	TPT1 inhibitor	Rpn11 block	EBNA-1 inhibitor
O=C(Nc1ccc2c(c1)CCC2)c1cc(S(=O)(=O)Nc2ccc(F)cc2)c(Cl)cc1Cl	31	-	-	-	-	-
Fc1ccc(CCNC(=S)Nc2ccc(F)c(Cl)c2)cc1	35	-	-	-	-	-
COc1ccc(NC(=O)Cn2nnc(-c3ccccc3NS(=O)(=O)c3ccccc3)n2)cc1	17	-	-	-	-	-
O=C(CN(CCc1ccccc1)S(=O)(=O)c1ccc(Cl)cc1)N/N=C/c1ccc2c(c1)OCO2	13	-	-	-	-	-
COc1ccc(NC(=O)COC(=O)CCNS(=O)(=O)c2ccc(Cl)cc2)cc1	-	-	-	-	-	-
C/C(CC(=O)Nc1ccc2c(c1)OCCO2)=N\NC(=O)COc1ccc(C)cc1Br	-	-	-	-	-	-
Cc1ccc(CNC(=O)CCc2nnc3ccc(N4CCC5(CC4)OCCO5)nn23)cc1	-	-	-	-	-	-
COc1ccc(NC(=O)c2cccnc2NCCc2ccccc2)cc1	18	-	-	-	-	-
CCN(CC)S(=O)(=O)c1ccc(N/N=C/c2cccnc2)nc1	-	-	-	-	-	-
CCOc1cc(/C=N/NC(=O)C(N)=O)cc(Br)c1O	-	-	-	-	-	-
O=C1C(C2=NC(c3ccccn3)C3C(=O)N(c4ccccc4)C(=O)C23)=C(O)c2ccccc21 (stereo unspecified)	-	26.5	-	-	-	-
C/C(=N\NC(=O)c1nnn(-c2nonc2N)c1C(C)C)c1ccncc1	-	-	-	-	-	-
COc1cc(/C=N/NC(=O)Cc2ccc(Br)cc2)cc(OC)c1O	-	-	-	-	-	-
COc1ccc(Cn2c(-c3ccc(OC)cc3)nc3c(c(=O)c4ccccc4n3C)c2=O)cc1	.	.	-	-	.	-
CC(C)C(NC(=O)c1ccc(F)cc1)C(=O)N1CCN(c2ccccn2)CC1 (stereo unspecified)	-	-	.	.	-	.
CCOc1ccc2nc(NC(=O)C3(C)CC3(Br)Br)sc2c1 (stereo unspecified)	-	-	-	-	-	-
Oc1cccc(-c2nc3ccc4ccccc4c3c3c2CCC3)c1	12.1	-	-	-	-	-
Cc1cccc(N2CCN(C(=O)c3ccc4c(c3)OCCO4)CC2)c1C	-	-	-	-	-	-
c1ccc(SCCN2CCN(c3ccccc3)CC2)cc1	-	-	-	-	-	-
Fc1ccc(-c2ccc(Nc3cccc(F)c3)nn2)cc1	30	-	-	-	-	-
Cc1ccc(CSc2nnc(-c3ccc(NS(=O)(=O)c4ccccc4)cc3)o2)cc1	16	-	-	-	-	-
Cc1ccc(-c2cc(C(=O)N/N=C/C(Br)=C/c3ccccc3)n[nH]2)o1	29	-	-	-	-	-
O=c1c2ccccc2c(-c2cccc(C(F)(F)F)c2)nn1-c1ccccc1	-	-	-	-	-	-
Cc1[nH][nH]c(=O)c1C(c1ccccc1[N+](=O)[O-])C(C#N)C#N (stereo unspecified)	-	-	-	-	-	-
COc1cc2nc(N(CCN(C)C)C(=O)c3ccc4ccccc4c3)sc2cc1OC	-	-	-	-	-	-
SMILES	GRIN3A LBD mod	dFosB activator	ZTA counter	TPT1 inhibitor	Rpn11 block	EBNA-1 inhibitor
Cc1nc(N2CCC(C)CC2)c2c(C)c(C(=O)Nc3ccccc3C(F)(F)F)sc2n1	-	-	-	-	-	-
COc1ccc(Cn2cnc3c4cc(F)ccc4n(C)c3c2=O)cc1	15	.	-	-	-	-
O=C(c1ccccc1C(=O)N1CCN(c2ccccc2F)CC1)N1CCN(c2ccccc2F)CC1	-	-	-	-	-	-
O=C(Nc1ccc(F)cc1)c1cccc(C(=O)Nc2ccc(F)cc2)c1	-	-	-	-	-	-
CCS(=O)(=O)N1CCN(c2ccc([N+](=O)[O-])c(NCC3CCCO3)c2)CC1 (stereo unspecified)	-	-	-	-	-	-
COc1cc2ccccc2cc1C(=O)N/N=C/c1cccnc1	83	-	-	-	-	-
Cc1ccn2c(-c3n[nH]c(=S)n3C)c(C)nc2c1	-	-	-	-	-	-
CC1CCN(Cc2c(C(=O)N/N=C/c3ccc(OC(C)C)cc3)nnn2-c2nonc2N)CC1	-	-	-	-	-	-
CCOC(=O)Cc1csc(NC(=O)c2ccc(N3CCOCC3)cc2[N+](=O)[O-])n1	-	-	-	.	-	.
COc1ccc(NC(=O)c2ccc(-c3ccc([N+](=O)[O-])cc3)o2)cc1	25	-	-	-	-	-
O=C(Nc1ccccc1)c1oc2ccccc2c1NC(=O)C1CC1	13.3	-	-	-	-	-
COCCCn1c(SCc2ccccc2)nc2cc(OC)c(OC)cc2c1=N	-	-	-	-	-	-
Cc1ccc(C)c(NC(=O)CN2C(=O)COc3ccc(S(=O)(=O)N4CCCC4)cc32)c1	10	-	-	-	-	-
COc1ccc(/C=N/NC(=O)c2ccc(NC(=O)c3ccccc3Br)cc2)cc1	27	?	-	-	-	-
CCCc1c(C(=O)N/N=C/c2c(OC)ccc3ccccc23)nnn1-c1nonc1N	30.7	-	-	-	-	-
COCCN(CC(=O)NCC1CCCO1)C(=O)CCC(=O)Nc1ccccn1 (stereo unspecified)	-	-	-	-	-	-
COc1ccc2oc(C(=O)NNC(=O)c3ccc(F)cc3)c(C)c2c1	-	-	-	-	-	-
CC(=O)C1=C(O)C(=O)N(c2ccc(Br)cc2)C1c1ccc(Br)cc1 (stereo unspecified)	-	-	-	-	-	-
Cc1ccc(NC(=O)c2nc[nH]c2C(=O)NC2CCN(C(=O)OC(C)(C)C)CC2)cc1	23.4	-	.	.	-	.
O=C(N/N=C/c1cc(Br)cc([N+](=O)[O-])c1O)c1ccc(NC(=O)c2ccc(F)cc2)cc1	18	-	-	-	-	-
O=C(Cc1ccccc1)Nc1nc(-c2ccc(F)c(F)c2)cs1	-	-	-	-	-	-
Cn1c(NC(=O)c2ccccc2F)c(-c2cccs2)c(=O)c2ccccc21	-	-	-	-	-	-
COc1ccc(C(=O)N/N=C/c2sc(N3CCOCC3)nc2-c2ccccc2)cc1OC	-	-	-	-	-	-
CC(=O)Nc1sc(NC(=O)c2ccccc2)nc1-c1cccs1	18	-	-	-	-	-
CC1CCc2cc(F)ccc2N1C(=O)CSc1nnc2c(n1)[nH]c1ccc(F)cc12 (stereo unspecified)	24	?	-	-	-	-
O=C(Nc1ccc(NC(=O)c2ccccn2)cc1)C(=O)Nc1ccc2c(c1)OCCO2	-	18.7	-	-	-	-
